Hits are enriched below; roughly 2.4% of the tested compounds scored in any of these assays.
D2 PAM-1 – HTS Assay for Positive Allosteric Modulators of the Human D2 Dopamine Receptor: Primary Screen for Potentiators | AID 485347, 2010 | potentiation, % at 10 µM | hit rate 0.34% among 340,000 | HEK293 T-REx D2, calcium flux, EC20 dopamine potentiation;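 active = potentiation over 3 SD above the plate norm, cut at about 30% in these data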
Target sequence (P14416 whole entry, looked up): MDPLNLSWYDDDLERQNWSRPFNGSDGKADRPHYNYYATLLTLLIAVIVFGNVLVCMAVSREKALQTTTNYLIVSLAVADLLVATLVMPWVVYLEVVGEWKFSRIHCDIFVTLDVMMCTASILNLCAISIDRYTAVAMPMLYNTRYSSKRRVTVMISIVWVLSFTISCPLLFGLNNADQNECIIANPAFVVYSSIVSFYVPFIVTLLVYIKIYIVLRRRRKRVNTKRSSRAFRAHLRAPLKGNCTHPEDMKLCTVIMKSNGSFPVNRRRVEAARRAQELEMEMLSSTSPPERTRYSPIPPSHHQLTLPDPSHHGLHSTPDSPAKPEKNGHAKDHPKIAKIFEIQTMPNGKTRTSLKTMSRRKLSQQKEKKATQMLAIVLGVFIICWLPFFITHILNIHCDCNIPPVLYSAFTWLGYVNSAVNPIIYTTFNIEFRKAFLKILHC
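Potentiation of an EC20 dopamine calcium response measured kinetically over 180 s, after a preceding 180 s compound-only read flagging agonists. Cells: inducible Hek293 Trex D2 line, 4000/well, cultured overnight at 30 C before dye loading.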
D2 PAM-2 – Beta-Arrestin HTS for Positive Allosteric Modulators of the Human D2 Dopamine Receptor: Potentiators | D(2) dopamine receptor (Homo sapiens), P14416 | DiscoveRx D2 beta-arrestin cells, luminescence, 90 min; 100% = 57 uM dopamine signal | potentiation, % (test concentration not listed) | hit rate 0.23% among 360,000 | AID 624464, 2012; in the data active = potentiation above about 50%; inconclusive = mostly about 30% to 49%
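D2 cells co-treated with compound plus 50 nM dopamine (EC20) for 90 min at 37 deg C to detect potentiation. Beta-arrestin recruitment was read as enzyme-fragment luminescence after 1 h at ambient temperature. Full response was set by 57 uM dopamine.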
D2 ag-1 – Beta-Arrestin HTS for Positive Allosteric Modulators of the Human D2 Dopamine Receptor: Agonists; D(2) dopamine receptor (Homo sapiens), P14416; DiscoveRx PathHunter D2 beta-arrestin, luminescence, 90 min; 100% = 57 uM dopamine signal; activation, % (concentration not given with the values); hit rate 0.084% among 360,000; AID 624465, 2012; in the data active = activation above about 40%; inconclusive = between about 15% and that limit
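Agonist mode: compounds alone added to overnight-plated D2 PathHunter cells for 90 min at 37 C, with 57 uM final dopamine (EC100) defining full response. Beta-arrestin recruitment detected by chemiluminescent reagent, read after 1 h at ambient temperature.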
D2 ag-2 – HTS Assay for Allosteric Agonists of the Human D2 Dopamine Receptor: Primary Screen for Agonists. HEK293 T-REx D2 cells, calcium flux agonist mode. hit rate 0.53% among 340,000. D(2) dopamine receptor (Homo sapiens), P14416. activation, % at 2 µM;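 active = activation over 3 SD above normal in the single-dose calcium agonist read, cut at about 30% in these data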
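Agonism scored from kinetic calcium signal (1 read/sec, 180 s) following compound pin transfer, after a 10 s baseline. Cells: HEK293 Trex line expressing inducible D2 receptor coupled to calcium, dye-loaded after overnight culture at 30 C.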
D2 antag – HTS Assay for Allosteric Antagonists of the Human D2 Dopamine Receptor: Primary Screen for Antagonists. inhibition, % at 10 µM. D(2) dopamine receptor (Homo sapiens), P14416. HEK293 TREx D2 cells, calcium flux, dopamine EC80. AID 485344, 2010. hit rate 2% among 340,000; in the data active = inhibition above about 30%; inactive = below that, where a call was filed
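Antagonism is scored as inhibition of an EC80 dopamine-evoked calcium signal in a force-coupled, tetracycline-inducible HEK293 T-REx D2 line, with compound present 180 s before agonist.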
Hits are given with their value; – = inactive; ? = inconclusive; · = no result shown.

SMILES	D2 PAM-1	D2 PAM-2	D2 ag-1	D2 ag-2	D2 antag
COc1ccc(NC(=O)c2ccc3c(c2)C(=O)N(CC2CCCO2)C3=O)cc1 (configuration not stated)	–	–	–	–	–
COc1ccc(NC(=O)CSc2oc(-c3cccs3)nc2S(=O)(=O)c2ccc(Br)cc2)c(OC)c1	–	·	·	·	·
Cc1ccc(NC(=O)CSCC#N)cc1	–	–	–	–	87
Cc1c(OCc2nn[nH]n2)ccc2c(-c3ccccc3)cc(=O)oc12	–	–	–	–	–
Cc1cc(=O)oc2cc(OCC(=O)N3CCOCC3)ccc12	48	–	–	–	–
COC(=O)CCC(=O)OC1(C)C(=O)C=C2C=C(C3CC3)N(Cc3ccc(OC)cc3)C=C2C1=O (configuration not stated)	–	–	–	–	–
Cc1nc2ccccc2c2oc(C(=O)N3CC(C)CC(C)C3)cc12 (configuration not stated)	31.0	–	–	–	–
Cc1ccc(NC(=O)c2oc3ccccc3c2NC(=O)C2CCCCC2)cc1	–	·	·	–	·
O=C(NCCNC(=O)c1ccco1)c1ccco1	·	–	–	–	–
Cc1ccc(NC(=O)c2nnn(-c3ccc4c(c3)OCCO4)c2N)cc1	–	–	–	–	60
O=C(COc1ccccc1)NCCc1csc(-c2cccc(F)c2)n1	–	·	·	–	·
O=C(c1cc2ccccc2oc1=O)N1CCN(Cc2ccc3c(c2)OCO3)CC1	–	–	–	–	–
COc1ccc(/C=C/C(=O)OCC(=O)c2ccc[nH]2)cc1	–	–	–	–	38
O=C(NCc1ccc(Cl)cc1)C1CCN(S(=O)(=O)c2ccc3c(c2)CCCN3C(=O)C2CCC2)CC1	–	·	·	·	·
Cc1ccc(OCc2ccoc2C(=O)O)cc1C	–	–	–	–	30
CCOC(=O)c1oc2cccc(OC(C)=O)c2c1C	–	–	–	–	37
Cc1cccc2sc(NC(=O)C3CCCN(S(=O)(=O)c4cccc5nonc45)C3)nc12 (configuration not stated)	39	–	–	–	–
CCOc1ccccc1CNC(=O)c1cc2n(n1)CCCN(Cc1ccc(C)cc1)C2=O	–	·	·	·	·
CN1CCC=C(C(=O)N2c3ccccc3Sc3ccc(Cl)cc32)C1	–	–	–	–	38.6
Cc1ccc(S(=O)(=O)N2CCC(C(=O)N3CC(C)OC(C)C3)CC2)cc1 (configuration not stated)	–	–	–	–	50
COc1ccc(NC(=O)CN(C)CC(=O)Nc2sc3c(c2C#N)CCC3)cc1	–	–	–	–	32
COc1ccc(OC)c(C(=O)CN2C(=O)N(c3cc(C)cc(C)c3)S(=O)(=O)c3ccccc32)c1	–	·	·	–	·
Cc1[nH]c2ccccc2c1C(=O)C(C)OC(=O)C1CCC1 (configuration not stated)	–	–	–	–	–
CN(Cc1ccccc1)C(=O)CCN1C(=O)c2cccc([N+](=O)[O-])c2C1=O	·	–	–	·	·
c1ccc2c(c1)nnn2-c1ncnc2sc3c(c12)CCCC3	–	–	–	–	30.8
SMILES	D2 PAM-1	D2 PAM-2	D2 ag-1	D2 ag-2	D2 antag
CCCN(C(=O)CCc1nc(-c2ccccc2F)no1)c1ccc(CC)cc1	–	·	·	–	·
Cc1cccc(S(=O)(=O)Nc2cccc(-c3ccc(N4CCCCC4)nn3)c2)c1	–	·	·	–	·
COc1ccc(COC(=O)C2CCN(S(=O)(=O)c3ccc(C)cc3)CC2)cc1	–	–	–	–	–
Cc1ccc(C(=O)NN2C(=O)c3ccc(S(=O)(=O)c4ccc(C(=O)O)cc4)cc3C2=O)cc1	–	–	–	–	63
COc1ccc(-c2nc(CS(=O)CC(=O)NCc3ccco3)c(C)o2)cc1 (configuration not stated)	–	–	–	–	–
O=C(Nc1ccc(O)cc1)c1ccccc1OCc1ccccc1	–	–	–	–	–
Cc1ccc(S(=O)(=O)N(CC(=O)N2CCOCC2)CC(=O)N2CCOCC2)cc1	31	–	–	–	–
Cn1c(N)c(C(=O)NCc2ccccc2Cl)sc1=S	–	–	–	–	53
COc1ccc2c3c(ccc2c1)C(=O)/C(=C/O)CC3	·	52	?	·	·
Cc1ccc(NC(=O)c2ccc(CN3CCc4ccccc4C3)cc2)cc1	–	–	–	–	–
CCOC(=O)CNC(c1ccccc1)c1cc(Br)ccc1NC(=O)CCN1CCOCC1 (configuration not stated)	–	–	–	–	38
Cn1nnnc1SCCNCc1ccccc1OCc1ccccc1F	–	·	·	–	·
Cc1ccc(C(=O)Nc2ccccc2)cc1S(=O)(=O)N1CCN(C)CC1	–	–	–	–	35
O=C(Cc1ccccc1)NCCSCc1ccc(Cl)cc1	–	–	–	–	–
O=C(CN1C(=O)S/C(=C\c2cccs2)C1=O)Nc1ccc(C(=O)O)c(O)c1	–	–	–	–	39.8
Cc1ccc(C(=O)O/N=C(\N)c2ccccn2)c(Cl)c1	–	91	?	–	–
COc1cc(OC)c2c(-c3ccccc3)cc(=O)oc2c1C(CC(=O)N1CCOCC1)c1ccc(N(C)C)cc1 (configuration not stated)	–	–	–	–	31
CCOC(=O)C1CCN(CC(O)COc2ccc(S(=O)(=O)N3CCCC3)cc2[N+](=O)[O-])CC1 (configuration not stated)	–	–	–	36	–
CCSc1nnc2ccc(-c3ccco3)nn12	37	–	–	–	–
CCOC(=O)c1cccc(NC(=O)c2cc(C)nn2-c2ccccc2)c1	–	–	–	–	–
Cc1c(C)n(C(=O)CN2CCC(C(N)=O)CC2)c2ccccc12	–	–	–	–	36.3
OCCN1CCN(CCCN2c3ccccc3Sc3ccc(C(F)(F)F)cc32)CC1	·	·	·	·	60
OCCC1CN(Cc2ccc(F)cc2)CCN1CCc1ccccc1 (configuration not stated)	–	–	–	–	42.7
O=c1[nH]c(SCc2c(F)cccc2Cl)nc2c1CCCC2	–	·	·	–	·
CCn1c(C)c(C(=O)c2ccccc2)c(C#N)c1C(=O)O	–	–	–	–	33
O=C1C=C(c2cccc3c2Oc2ccccc2S3)C[C@@H](c2ccc(Cl)cc2)C1	–	–	–	–	–
COCCn1c(N)c(C#N)c2nc3ccccc3nc21	–	–	–	–	36
Cc1noc(C(=O)Nc2ccc3c(c2)OCO3)c1Cl	–	–	–	–	54
Cc1cc(C)n2nc(SCC(=O)N3CCCCC3C)nc2n1 (configuration not stated)	·	–	–	·	·
CCOC(=O)C1=C(O)C(=O)N(c2ccccc2)C1c1cccc([N+](=O)[O-])c1 (configuration not stated)	–	–	–	–	33
